Shown are actives, neighbours in structure and some others; about 1.4% of the full set was active somewhere.
HTT aggregate = mutant huntingtin aggregation inhibition; PC12 HttQ103-GFP aggregates, Acumen cytometry, 40 h; Potency, µM (doses to about 46.1 µM), for the others: at the top dose activity change, negative = inhibition, most hits filed as inhibitors; 1.1% of 220,000 active; AID 1688; note: % is set by controls: 0 for no effect and ±100 for the full control effect; nearly all actives have a fitted effect of over 60% in size
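PC12 cells stably carrying ecdysone-inducible HTT exon 1 Q103–GFP were induced with tebufenozide (100 nM final) and treated with library compounds in titration. GFP aggregates in lysates were counted by laser scanning cytometry.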
HTT ATP protect = Huntington cell model cytoprotection by ATP luminescence; PC12 HTT-Q103 induced, cytoprotection, ATP luminescence, 40 h; Potency, µM (top dose mostly 56.4 µM), for inactives: cytoprotection (ATP increase), usual class: activators; 0.14% of 230,000 active; note: % of control where 0% means no effect; nearly all actives have a fitted effect of over 45% in size
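Compounds added alongside 100 nM tebufenozide, which induces toxic Q103 huntingtin exon 1-GFP in stable PC12 cells; surviving cells quantified by luminescent ATP measurement. Medium: phenol red-free DMEM, 5% equine and 5% calf serum.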
ERK EGF block = blocks ERK signaling stimulated by EGF; HEK293-V1b, EGF-stimulated phospho-ERK AlphaScreen; Potency, µM (highest dose often 11.5 µM), inactives show at the highest dose activity change, negative = inhibition, most hits filed as inhibitors; 0.41% of 130,000 active;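 note: plate controls were stimulated vehicle wells for no effect and unstimulated vehicle basal for full effect; nearly all actives have a fitted effect of over 55% in size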
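Phospho-ERK1/2 measured by AlphaScreen (SureFire) after 5 min 25 nM EGF stimulation of V1b-expressing HEK293 cells preincubated 30 min at 37C with titrated compounds; data scaled to DMSO and EGF controls, Hill-fitted AC50.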
An asterisk follows results filed as active; ? = inconclusive; / = no result shown; ! = not confirmed by another sample; [ ] = another dose, or the depositor's remark. Calls come from the whole dose curve; as a rule, active = well fitted curve in the direction sought with a large enough effect; inconclusive = small, poorly fitted or top-dose-only effect, or another doubt; inactive = no such curve, though single readings can be large; an effect the other way counts as inactive or inconclusive. Potency is the fitted concentration of half-maximal effect.

SMILES	HTT aggregate	HTT ATP protect	ERK EGF block
O=C1c2cccc3c(N4CCCCC4)ccc(c23)C(=O)N1c1ccccn1	?	-54.9%	/
CC1(C)S[C@@H]2[C@H](NC(=O)COc3ccccc3)C(=O)N2[C@H]1C(=O)O (tested in a mixture with another compound)	/	-7.4%[40.3 µM]	-5.6%[25.7 µM]
CN(C)CCN1C(=O)CC[C@]2(C)C1=CC[C@@H]1[C@@H]2CC[C@]2(C)[C@H]1CC[C@]2(C)O	/	11.5%[10 µM]	/
Cc1c(NC2=CC(=O)CC(C)(C)C2)ccc([N+](=O)[O-])c1C	?	28.7%[10 µM]	-3.9%
O=C(COc1ccccc1)NNc1c2ccccc2nc2ccccc12	-0.7%	-71.8%[10 µM]	/
CC1=NN(c2ccc(F)cc2)C(=O)C1C(c1cccc(O)c1)c1c(C)[nH]n(-c2ccc(F)cc2)c1=O (configuration not stated)	27.6%	-8.1%	/
Cc1ccc2c(c1)C(=O)[C@@]1(O)CCN(c3ccccc3)C1=N2	/	-16.4%	-15.2%
C=CCC(C)(O)CCc1ccccc1 (configuration not stated)	/	-43.4%	1.2%
COc1ccc(CNc2ncnc3c2[nH]c2ccccc23)cc1	14.5%[9.22 µM]	17.8%[10 µM]	?
CN(C)c1ccc(NC2=C(Cl)C(=O)c3ccccc3C2=O)cc1	14.1µM*	-23.1%[10 µM]	14.1µM*
CCN(CC)c1ccc(NC(=O)c2cc(OC)cc(OC)c2)c(C)c1	3.16µM*	-112.7%[0.074 µM]	/
Cc1ccc2c(c1)C=CC(C)(C)S2=O (configuration not stated)	-8.6%	9.9%[10 µM]	2.2%
CC[C@@H](c1ccccc1)n1c(=O)n2n(c1=O)[C@H]1[C@H](O)[C@H]3O[C@@H]3/C(=N/OCC(C)C)[C@@H]1CC2	/	-31.4%[10 µM]	/
O=S(=O)(Nc1nnc(-c2ccccc2)s1)c1ccc(Cl)cc1	35.5µM*	-23.6%	/
COc1ccc2[nH]c(S(=O)Cc3ncc(C)c(OC)c3C)nc2n1 (configuration not stated)	4.2%	?	/
Cc1ccc2c(c1)N[C@H](c1ccc(C(=O)O)cc1)c1cccn1-2	/	-4.5%[10 µM]	/
COc1ccc(OC)c(C2/C(=C(\O)c3ccc(OC)c(Cl)c3)C(=O)C(=O)N2CCN(C)C)c1 (configuration not stated)	-11.1%	-36.4%	/
Cn1c(=O)oc2cc(S(=O)(=O)NCc3ccncc3)ccc21	8.91µM*	-22.6%[0.074 µM]	/
O=C(NCCc1ccccc1)Nc1cccc(Cl)c1	-18.3%	29.8%[10 µM]	-4.3%
COC(=O)[C@@H]1C[C@H]1[C@@H](NC(=O)c1cccnc1)c1ccccc1	/	-6.8%	6.4%
CCOC(=O)C(=O)C1(C(=O)OCC)Oc2cc(OC)cc(OC)c2C(=O)C1c1ccccc1 (configuration not stated)	/	/	15.9%
Cc1ccc2c(c1)CCCN2C(=O)c1ccco1	2.51µM*	-16.6%	/
CC1=C/C(=N\Nc2ccccc2[N+](=O)[O-])CC(C)(C)C1	19.7%	-14.2%[10 µM]	12.6µM*
CC(C)[C@@H](CC(=O)N[C@@H]1CCCC[C@H]1C(=O)N[C@H](CC(=O)N[C@@H](CCC(=O)O)CC(=O)O)Cc1c[nH]c2ccccc12)NC(=O)C[C@H](Cc1ccccc1)NC(=O)[C@@H]1CNCC[C@H]1N	/	-33.5%	4.0%
COc1ccc(CC(=O)Nc2cccc(-c3nnc(-c4ccccc4)o3)c2)cc1OC	22.4µM*	-148.9%[0.074 µM]	/
SMILES	HTT aggregate	HTT ATP protect	ERK EGF block
O=C(N/N=C/c1cc(Cl)cc([N+](=O)[O-])c1O)c1ccccc1NS(=O)(=O)c1cccs1	-6.7%[9.22 µM]	17.2%[10 µM]	4.2%[57.5 µM]
CCC(=O)C1=C(O)C(c2cccc(Oc3ccccc3)c2)CCC1=O (configuration not stated)	10µM*	-6.4%	3.3%
c1cnc(N2CCN(c3ncnc4c3oc3ccccc34)CC2)nc1	-1.1%	-19.2%[0.074 µM]	/
COc1ccc(-c2cc(N3CCCC3)n3ncnc3n2)cc1	-31.3%	-11.6%	/
CCC/C=C(\CCC)C(NC(=O)c1ccccc1)c1ccc(C(=O)OC)cc1 (configuration not stated)	/	9.9%	0.6%
O=C(c1cccc2c1-c1ccccc1/C2=N/O)N1CCCCC1	11.2µM*	6.1%	/
Cc1cc(C)nc(SCCc2cccc[n+]2C)n1	/	4.3%[10 µM]	/
Cc1ccc(C2CC(=O)Oc3ccc(C(C)(C)C)cc32)cc1 (configuration not stated)	/	28.2µM*	/
COc1ccc(OC2C=CC(C#Cc3ccc(C(C)(C)C)cc3)OC2CO)cc1 (configuration not stated)	/	13.9%[10 µM]	/
COc1ccc(S(=O)(=O)N(CCO)c2ccccc2CN(C)CC=Cc2ccc(Cl)cc2)cc1	/	-210.1%	/
Cc1ccccc1-c1cc(C(=O)Nc2sc(C(=O)OC(C)C)c(C)c2C#N)c2ccccc2n1	4.47µM*	-37.7%	/
O=C(O)CNS(=O)(=O)c1ccc(Br)s1	15.5%	-0.8%	/
CCOC(=O)c1ccc(C#Cc2ccc3c(c2)C(C)(C)CCS3)nc1	0.0%	-33.5%	/
CCC(=O)[C@]12O[C@@]3(C4C(=O)OCCC41)N(Cc1ccccc1)C(C)=C(C(=O)OC)C(c1ccccc1)N3C2=O (some centres not stated)	/	-6.8%[10 µM]	/
COc1ccc(C(=O)O/N=C/c2c(C(F)(F)F)nn(C)c2SCc2ccccc2Cl)cc1	10µM*	-93.1%	/
Cc1ccc(NC(=S)NCC(C)CSc2ccc(Cl)cc2)cc1 (configuration not stated)	25.1µM*	-167.3%	-5.4%
Cc1cc(/C=C\c2ccc3cc(N(C)C)ccc3[n+]2C)c(C)n1-c1ccccc1	3.16µM*	-92.6%[17.1 µM]	?
C=CCOc1ccc(Cl)cc1CNC1CCCC1	-4.5%	22.4µM*	-9.9%
COc1ccc(CC(=O)Nc2ccc(-c3nnc(-c4ccccc4)o3)cc2)cc1OC	2.1%	18.4%[10 µM]	/
CCOc1ccc(N2C(=O)Nc3ccccc3C2(O)C(=O)NCc2ccc(OC)cc2)cc1 (configuration not stated)	0.708µM*	16.4%[10 µM]	-0.3%
Cc1cc(O)c(C(C)C)cc1CN1CCCCC1	/	6.3%[10 µM]	/
COc1ccc(CNC2CCCC2)c(OC)c1OC	-16.6%	15.4%	/
CC1C(=O)C(=O)C=CN1C (configuration not stated)	-5.7%	-3.8%	/
O=S(=O)(NCc1ccncc1)c1ccc(Br)s1	2.51µM*	-26.6%[0.074 µM]	/
O=C1Cc2c([nH]c3ccc(Br)cc23)-c2ccccc2N1	/	15.8µM*!	-3.4%
CN(C)c1ncc2nc(CCc3ccccc3)c(=O)n(Cc3cccs3)c2n1	/	-48.7%	/
Nc1cccc(N)c1	/	-56.0%	/
CCN(CC)CCCn1c(-c2ccccc2)nc2c(NCCOC)nc(C)nc21	/	10.9%	6.5%
O=S(=O)(NC1CC1)c1ccc(S(=O)(=O)N2CCCc3ccccc32)cc1	11.2µM*	23.5%[10 µM]	/
COc1ccc(CC(=O)Nc2cccc(-c3nnc(-c4cccc(C)c4)o3)c2)cc1OC	11.2µM*	-28.1%[10 µM]	/

Source: PubChem (National Center for Advancing Translational Sciences (NCATS))
